ERK EGF block: qHTS Assay for Inhibitors of the ERK Signaling Pathway using a Homogeneous Screening Assay; Stimulation with EGF; HEK293-V1b, EGF-stimulated phospho-ERK AlphaScreen; Potency, µM (series often up to 11.5 µM), for inactives: top-dose activity change, negative = inhibition, usual class: inhibitors; hit rate 0.41% among 130,000;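 note: potency is the fitted concentration of half-maximal effect; plate controls were stimulated vehicle wells for no effect and unstimulated vehicle basal for full effect; nearly all actives have a fitted effect of over 55% in size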
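Phospho-ERK1/2 measured by AlphaScreen (SureFire) after 5 min 25 nM EGF stimulation of V1b-expressing HEK293 cells preincubated 30 min at 37C with titrated compounds; data scaled to DMSO and EGF controls, Hill-fitted AC50.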
ERK pERK EGF: Confirmation Concentration-Response Assay for Inhibitors of the ERK Signaling Pathway using a Homogeneous Screening Assay; Stimulation with EGF | shares compounds with ERK EGF block | HEK293 EGF-stimulated ERK phosphorylation, AlphaScreen | Potency, µM (series often up to 57.5 µM), for the others: at the top dose activity change, negative = inhibition, most hits filed as inhibitors | hit rate 60% among 60 | AID 1725, 2009
cRaf kinase inh: Assay for Inhibitors of the ERK Signaling Pathway using a Homogeneous Screening Assay: c-Raf Inhibition | c-Raf kinase inhibition, homogeneous biochemical assay | activity change, negative = inhibition, % at 76.9 µM | shares compounds with ERK EGF block | 70 tested, under 10 active
MEK inh: Assay for Inhibitors of the ERK Signaling Pathway using a Homogeneous Screening Assay: MEK Inhibition; shares compounds with ERK EGF block; homogeneous MEK kinase activity assay, ERK pathway; Potency, µM (top dose mostly 76.9 µM), without a hit: at the top dose activity change, negative = inhibition, usual class: inhibitors; 70 tested, under 10 active
* marks the source's active call; other numbers are inactive results; u = inconclusive; x = not tested or not shown; ! = a repeat was not active; [ ] = dose if it differs, or a comment. Shown is part of a subset that was picked to be rich in hits. Calls come from the whole dose curve; as a rule, active = well fitted curve in the direction sought with a large enough effect; inconclusive = small, poorly fitted or top-dose-only effect, or another doubt; inactive = no such curve, though single readings can be large; an effect the other way counts as inactive or inconclusive.

SMILES	ERK EGF block	others
c1ccc(Cn2ccnc2)cc1	-12%[57.5 µM]
Cn1nc(-c2ccccc2)nc2c(=O)n(C)c(=O)nc1-2	x	cRaf kinase inh=u;MEK inh=0.71µM*
O=c1c2ccccc2nc(-c2ccccc2)n1-c1ccccc1	-8%[57.5 µM]
CCN1C(=O)NC(=O)/C(=C/c2cc(C)n(-c3sc(C)c(C)c3C#N)c2C)C1=O	u	ERK pERK EGF=-4%;cRaf kinase inh=-9;MEK inh=u
Oc1cc2c(cc1O)[C@H]1c3ccccc3CN[C@H]1CC2	-2%
CC(=O)OC1C[C@H](O[C@@H]2C(O)C[C@H](O[C@@H]3C(O)C[C@@H](OC4CC[C@]5(C)C(CCC6C5CC(O)[C@@]5(C)C(C7=CC(=O)OC7)CC[C@@]65O)C4)OC3C)OC2C)O[C@H](C)[C@H]1O[C@H]1OC(CO)C(O)C(O)C1O (stereo partly specified)	18%
O=c1[nH]c2ccccc2n1C1CCN(CCCC(c2ccc(F)cc2)c2ccc(F)cc2)CC1	25µM*!
COc1ccc(-c2nc3ccccc3c(=O)n2-c2ccc(OC)cc2)cc1	-13%
CC(=O)N1CCN(c2ccc(OC[C@@H]3CO[C@@](Cn4ccnc4)(c4ccc(Cl)cc4Cl)O3)cc2)CC1	6%[25.7 µM]
CC/C=C\C/C=C\C/C=C\C/C=C\C/C=C\CCCC(=O)NC(C)C(=O)O (stereo unspecified)	0%
COc1cc2c(cc1O)C[C@H]1c3c(cc(OC)c(O)c3-2)CCN1C	3%
Cc1ccc2c(c1)=NC(=O)/C(=C/c1c(O)[nH]c(=O)[nH]c1=O)C=2	-8%[57.5 µM]
C=C(C)c1cc2cc(C(C)=O)c(O)cc2o1	-8%
CCN1C[C@@]2(OC(=O)c3ccccc3NC(C)=O)CCC(OC)[C@@]34C5CC6C(OC)C[C@@](O)(C(CC23)[C@@H]14)C5(O)C6OC (stereo partly specified)	14%
c1ccc(N2CCC3(CCNCC3)CC2)nc1	-13%
